# The campaign covered roughly 48,000 compounds. About 13,000 (27%) showed an effect of 50% or more. The list shows a part of the results.
# Tested on: Wolbachia pipientis
# Experiment: Anti-Wolbachia Cell-Based Screen
# Format: functional
# Design: scale not given: in the data most compounds retested in dose-response had high values
# Settings: 5 µM
row,Structure (SMILES),Percent Effect
1,COc1cc(C)ccc1OCCN1CC[C@@]2(O)CCNC[C@H]2C1,28.12%
2,Cc1ccc(OCCN(C)Cc2nc3c(cnn3C)c(=O)[nH]2)cc1,122.7%
3,Cc1cc(C[C@@H]2CCC[C@H]2NCc2cc(C)c(O)c(C)c2)on1.O=C(O)CC(O)(CC(=O)O)C(=O)O,-7.471%
4,Cc1nnc([C@@H]2CC[C@@H]3[C@@H](CCN3S(C)(=O)=O)O2)o1,4.456%
5,Cc1n[nH]cc1CNC(C(=O)N1CCCCC1)c1ccccc1 (stereo not drawn),2.279%
6,Fc1cccc(N2CCCC3(CN(Cc4ccco4)CCO3)C2)c1.O=C(O)C(F)(F)F.O=C(O)C(F)(F)F (stereo not drawn),-7.933%
7,O=C(CSc1nnc[nH]1)NCc1cccs1,-6.872%
8,CC(=O)N1CCN(C(=O)CCCc2nc(C(C)C)no2)CC1,-8.538%
9,CCOCCn1c(=O)n(CCC=C(C)C)c2cc(C(=O)O)cnc21,-10.97%
10,CN1CCC(c2nnc3ccc(C(=O)N4CCCCC4)cn23)C1.O=C(O)C(F)(F)F (stereo not drawn),-6.443%
11,CCC1CCCCN1S(=O)(=O)c1c(C)noc1C (stereo not drawn),-6.559%
12,CC(C)(N)C(=O)N1CCCC1c1cncc(Oc2ccccc2)n1 (stereo not drawn),115.4%
13,CCC1=N[C@@]2(CC[C@@H]3CN(S(=O)(=O)CC)C[C@@H]32)C(=O)N1CC(C)C,-13.66%
14,Cc1nc(N2CCCC2)nc2c1CCN(C(=O)c1ccoc1C)CC2,99.57%
15,CN(C)c1ncc2c(O)nc(C3CCNCC3)cc2n1.Cl,122.5%
16,Cc1cc(C2CCCN(CCc3ccc4c(c3)CCO4)C2)n[nH]1 (stereo not drawn),104%
17,CCC1COCCN1C(=O)CNC(=O)c1ccoc1C (stereo not drawn),-13.26%
18,O=C1CO[C@H]2CN(S(=O)(=O)c3ccccc3)C[C@H]2N1Cc1ccccn1,1.166%
19,O=C1CC2(CCN(Cc3ccoc3)C2)CN1c1ccc2c(c1)OCO2 (stereo not drawn),2.94%
20,Cc1nn(C)c(N(C)C)c1CNCc1ccc(C(=O)N(C)C)cc1,123.8%
21,CN(Cc1cccc(-n2cccn2)c1)Cc1cccs1,32.49%
22,O=C(CCNC(=O)c1ccoc1)NCc1ccccc1F,0.6342%
23,CCOc1ccc(CN(CCOC)c2nc(C)nc3oc(C)nc23)cc1,-12.59%
24,Cc1ccc(N2CCC3(CC2)CCN(C2CCOCC2)CC3)nn1.O=C(O)C(F)(F)F,-17.16%
25,O=C(CCc1nccs1)N1CCN(c2ccc(Br)cn2)CC1,15.4%
26,Cc1ccc(C)c(OCc2cc(C(=O)N(C)Cc3nonc3C)no2)c1,-9.317%
27,O=C(O)C(F)(F)F.c1cc(CN2CCC3(CCOCC3COCC3CC3)CC2)co1 (stereo not drawn),-40.89%

row,Structure (SMILES),Percent Effect
1,Cc1cccc(CN(Cc2ccc(C)o2)C2CC(C)(C)NC(C)(C)C2)n1.O=C(O)CC(O)(CC(=O)O)C(=O)O,-13.89%
2,Cc1ccc(-n2nnc(CC(=O)N3CCSCC3)c2C)cc1,7.911%
3,O=S1(=O)COCCN1Cc1ccc(F)c(C(F)(F)F)c1,116.1%
4,Cc1cc(C)n(CC2CCCN2CCc2ccncc2)n1 (stereo not drawn),-8.858%
5,CCN1C(=O)C2(CCOCC2)c2cc(NC(=O)c3ccco3)ccc21,4.939%
6,CN(C)CC1COCCN1C(=O)C1(c2cccs2)CCCC1.O=CO (stereo not drawn),-9.313%
7,COCC1CC2(CCN(C(=O)c3ccc(F)c(Cl)c3)CC2)CO1 (stereo not drawn),-3.157%
8,CCOc1ccc(NC(=O)C2OC(c3cccs3)=NN2C(C)=O)cc1 (stereo not drawn),122.8%
9,Cc1cn2nc(N3CCCC3C(=O)N3CCSCC3)sc2n1 (stereo not drawn),-34.07%
10,Nc1ncccc1C(=O)NCc1cccc(Br)c1,158%
11,COc1c(CNCCNC(=O)c2ccco2)c(C)nn1C,8.194%
12,Cc1nc(N2CCOCC2)nc2c1CCN(C(=O)NC1CCCC1)CC2,25.82%
13,CNc1cc2c(nn1)CCN(C(=O)c1ccc(-n3cccn3)nc1)C2,108.2%
14,CN1CCCC(C(=O)N2CCC(Oc3ccccn3)CC2)C1 (stereo not drawn),-2.88%
15,CNC(=O)[C@@H]1[C@H]2CN(Cc3ccccn3)CCN2C[C@H]1c1ccccc1,121%
16,COc1ncc(CN2CCOC(C)(C(=O)N3CCOCC3)C2)cn1 (stereo not drawn),124.6%
17,COc1cccc(C(=O)NCc2ccccc2S(=O)(=O)N(C)CCO)c1,1.796%
18,CN(C)C(=O)C1CN(Cc2cccs2)CCN(S(C)(=O)=O)C1 (stereo not drawn),110.5%
19,CC(=O)N1C[C@@H](F)[C@@H](OCc2nc3ccc(C#N)cc3[nH]2)C1,-0.3332%
20,CN(Cc1cncnc1)[C@H]1CN(C(=O)c2ccc[nH]2)[C@@H]2CCCO[C@@H]21,103.1%
21,Cc1ccc2nc(CNCCCN3CCCC3)cc(O)c2c1,-3.941%
22,Cc1cc(C)n(CC(C)NC(=O)C(C)(C)c2ccccc2F)n1 (stereo not drawn),6.546%
23,CCOc1cc2c(cc1CN1CCC3(CC1)CNC(=O)C3)CCC2,89%
24,Cc1cnn(CC(C)NCc2ccc(S(C)(=O)=O)cc2)c1 (stereo not drawn),4.95%
25,O=C(NCCC(=O)N1CCCC1)c1nn(-c2ccccc2F)cc1O,-1.899%
26,COCC(=O)N1CCN(C(C)C(=O)NC(C)C)CC1 (stereo not drawn),2.538%

# From ChEMBL document CHEMBL3988442, “University of Dundee, Small-Polar-MMV Screening Library” (2021)
